# Test results from PubChem BioAssay.
# The source made the active and inactive calls.
# Key:
# [1] = target: Albumin (Bos taurus) (UniProt P02769); test: bovine serum albumin binders on microarray, profiling panel, artefact control for SMM control protein annotation, biochemical, small-molecule microarray, Alexa647 label, 635/667 nm fluorescence (AID 1118); details: BSA-A647 binding, fluorescence 635 nm, higher = more signal;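 also: score merges 667 nm emission intensity and signal-to-noise per printed compound spot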
# [2] = small-molecule microarray binders of probe aXIP, primary screen, biochemical, NeuroSMM set, 635/667 nm fluorescence (AID 1119); details: higher = more signal, called active from +8 up or from −8 down;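 also: probe is the protein aXip251-270 applied at 1 µg/mL to compound-printed slides; binding of probe to printed compounds measured as 667 nm fluorescence plus signal to noise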
# [3] = small-molecule binders of probe aNOTCH3, primary screen, biochemical, small-molecule microarray, 635/667 nm fluorescence (AID 1120); details: higher = more signal;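 also: probe is a biotin-tagged antibody raised against NOTCH3 rather than NOTCH3 protein; score merges spot fluorescence near 667 nm with spot signal to noise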
# [4] = small-molecule binders of probe aNOTCH2, primary screen, biochemical, small-molecule microarray, 635/667 nm fluorescence (AID 1121); details: higher = more signal;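 also: score merges feature fluorescence read at 667 nm with its signal to noise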
# [5] = target: Carbonic anhydrase 2 (Homo sapiens) (UniProt P00918); test: CAII small-molecule binders, profiling panel, biochemical, small-molecule microarray, Alexa647-labelled CAII (AID 1122); details: CAII-A647 binding fluorescence, higher = more signal
# [6] = COS7 lysate on small-molecule microarray, probe aHis, 635 nm (AID 1123); details: COS7 cell lysate, fluorescence, higher = more signal;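 also: z-score combines 667nm fluorescence intensity with signal-to-noise per printed compound spot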
# [7] = compound binding in COS7 lysate, probe aLAP1, primary screen, cell lysate, small-molecule microarray (AID 1124); details: probe aLAP1, fluorescence, higher = more signal;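 also: lysate comes from COS7 cells expressing LAP1 and is applied at 0.3 µg/mL; score merges spot fluorescence near 667 nm with signal-to-noise over triplicate slides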
# [8] = test system: Sam68 (KHDRBS1); test: Sam68 small-molecule binders, primary screen, biochemical, small-molecule microarray, 635 nm fluorescence (AID 1125); details: small-molecule microarray binding, higher = more signal;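 also: score merges 667 nm channel intensity with signal to noise over triplicate slides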
# [9] = test system: Chordin-like protein 2 (CHRDL2); test: CHRDL2 small-molecule binders, primary screen, biochemical, small-molecule microarray, 635 nm fluorescence (AID 1126); details: small-molecule microarray binding, fluorescence 635 nm; higher = more signal;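 also: printed compound slides probed with Chrdl2 protein at 4 µg/mL for 1 h at 4 C; score merges 667 nm emission intensity with signal to noise over three replicate slides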
# [10] = target: Concanavalin-A (Canavalia ensiformis) (UniProt P02866); test: ConA small-molecule binders, primary screen, artefact control for SMM control protein annotation, biochemical, small-molecule microarray, Alexa647 label, 635 nm (AID 1127); details: ConA-A647 binding fluorescence, higher = more signal;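 also: z combines 667 nm emission intensity with signal-to-noise across three replicate slides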
# Chain of Concanavalin-A (Canavalia ensiformis) (P02866 whole entry, looked up): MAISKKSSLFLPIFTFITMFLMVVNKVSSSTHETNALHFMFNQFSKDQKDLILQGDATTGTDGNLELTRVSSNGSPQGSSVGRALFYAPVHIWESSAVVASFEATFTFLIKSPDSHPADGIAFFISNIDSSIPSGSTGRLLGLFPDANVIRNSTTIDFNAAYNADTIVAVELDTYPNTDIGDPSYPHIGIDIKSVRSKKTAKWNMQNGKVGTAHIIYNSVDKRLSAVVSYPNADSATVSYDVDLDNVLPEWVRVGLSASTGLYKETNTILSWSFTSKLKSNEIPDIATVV
# Chain of Albumin (Bos taurus) (P02769 whole entry, looked up): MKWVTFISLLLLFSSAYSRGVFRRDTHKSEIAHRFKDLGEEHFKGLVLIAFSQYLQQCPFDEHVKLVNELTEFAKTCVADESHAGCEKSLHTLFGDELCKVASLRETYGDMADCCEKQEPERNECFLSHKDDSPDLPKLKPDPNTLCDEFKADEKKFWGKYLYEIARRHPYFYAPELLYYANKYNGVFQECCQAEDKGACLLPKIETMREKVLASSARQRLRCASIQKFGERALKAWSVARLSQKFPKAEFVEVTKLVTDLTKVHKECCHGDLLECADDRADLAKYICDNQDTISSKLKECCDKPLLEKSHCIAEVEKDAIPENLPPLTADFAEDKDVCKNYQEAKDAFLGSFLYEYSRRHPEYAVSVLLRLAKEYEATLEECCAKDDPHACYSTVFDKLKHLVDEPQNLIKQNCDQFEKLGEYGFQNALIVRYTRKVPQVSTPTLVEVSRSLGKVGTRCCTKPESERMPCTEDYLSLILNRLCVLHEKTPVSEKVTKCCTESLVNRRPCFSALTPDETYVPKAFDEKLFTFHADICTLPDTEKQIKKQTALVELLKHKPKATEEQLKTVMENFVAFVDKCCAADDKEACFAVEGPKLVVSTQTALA
SMILES,composite z-score [1],composite Z-score [2],composite z-score [3],composite z-score [4],composite z-score [5],composite z-score [6],composite z-score [7],composite z-score [8],composite z-score [9],composite z-score [10]
COC(=O)[C@@]1(Cc2ccc(F)cc2)[C@H]2c3cc(C(=O)N4CCCC4)n(CCc4c[nH]c5cc(F)ccc45)c3C[C@H]2CN1C(=O)c1ccccc1,0.978,0.905 (inactive),1.05,0.488,0.767,2.76,0.202,1.33,0.212,1.03
C=C[C@@H](CO)NS(=O)(=O)c1ccc(Br)cc1,0.225,-0.67 (inactive),-0.331,-0.17,-0.359,-0.412,-0.32,-2.22,0.222,-1.76
O=C1NC(=O)C2C1C=CC(C(O)C(O)CO)N2Nc1ccccn1 (stereo not given),0.319,0.035 (inactive),0.0026,-0.207,0.315,0.344,0.635,0.523,0.105,0.932
COCCOC(=O)N1C(=O)[C@@]2(c3cc(C#CCC(C(=O)OC)C(=O)OC)ccc31)[C@H](c1ccc(O)cc1)N1[C@H](c3ccccc3)[C@H](c3ccccc3)OC(=O)[C@H]1[C@@H]2C(=O)N1CCc2cc(OC)c(OC)cc2C1,-0.0894,-0.262 (inactive),0.147,-0.0166,0.378,1.12,0.761,1.29,0.242,0.903
CC[C@@H](O[Si](C#C[Si](C(C)C)(C(C)C)C(C)C)(C(C)C)C(C)C)c1cn([C@H](C)c2ccccc2)nn1,-0.605,0.515 (inactive),-0.016,-0.171,0.0757,0.365,0.369,0.71,0.26,0.364
COCCOC(=O)N1C(=O)[C@@]2(c3cc(C#CCCO)ccc31)[C@H](c1ccc(O)cc1)N1[C@H](c3ccccc3)[C@H](c3ccccc3)OC(=O)[C@H]1[C@@H]2C(=O)NC[C@H](O)c1ccccc1,0.417,0.406 (inactive),-0.0105,-0.0858,0.529,1.89,1.08,1.29,0.181,0.613
CC(C)N1C(=O)[C@@]2(Cc3ccccc31)c1ccccc1C(=O)N(Cc1ccccc1C(F)(F)F)[C@H]2c1ccc(CO)cc1,-0.832,0.795 (inactive),-0.374,0.0015,0.754,-0.011,0.739,1.01,1.14,1.1
C=CCC(OC(C)=O)[C@@H]1[C@@H](N(Cc2ccc(-c3ccccc3)cc2)C(=O)Cc2ccc(OC)cc2)c2cc(OCCCO)ccc2N1C(=O)Cc1ccc(OC)cc1 (stereo not given in full),-0.0621,0.445 (inactive),0.464,0.146,0.306,0.248,0.302,0.0538,0.235,-0.0563
C=C(CCCC)C(=O)CC[C@H](OC(=O)c1ccccc1-c1ccccc1C(=O)O)c1cccc(OCCO)c1,0.314,-0.634 (inactive),-0.161,-0.126,0.749,0.729,1.07,0.225,-0.189,-1.14
COC(=O)C(CC#Cc1ccc2c(c1)[C@]1(C(=O)N2)[C@H](c2ccc(OCCO)cc2)N2[C@H](c3ccccc3)[C@H](c3ccccc3)OC(=O)[C@H]2[C@@H]1C(N)=O)C(=O)OC,0.734,-0.0003 (inactive),-0.209,-0.136,0.389,2.2,0.431,1.06,-0.907,1.14
CC(C)C[C@@H]1NC(=O)[C@@H]2C[C@H](C(=O)NCCCCCCNC(=O)CS)[C@H](c3ccc(O)cc3)N2C1=O,-0.025,0.0101 (inactive),0.133,-0.0817,0.706,1.91,0.655,1.28,1.26,0.995
C[C@H]1C2[C@H](Cc3ccccc3)NC(=O)[C@]23C(=O)N[C@@H](Cc2ccccc2)C(=O)N2CCC[C@H]2C(=O)NC/C=C/CC/C=C/C3[C@@H]2O[C@]12C (stereo not given in full),0.688,-0.571 (inactive),0.073,-0.159,0.619,0.501,0.472,0.868,0.638,0.236
COCCOC(=O)N1C(=O)[C@@]2(c3cc(C#CC4=CCCCC4)ccc31)[C@H](c1ccc(O)cc1)N1[C@H](c3ccccc3)[C@H](c3ccccc3)OC(=O)[C@H]1[C@@H]2C(=O)N1CCc2cc(OC)c(OC)cc2C1,0.699,-0.007 (inactive),-0.0014,-0.0454,0.468,2.29,0.743,1.28,-0.329,0.753
COC(=O)C[C@H]1O[C@]2(C(=O)N(C)c3ccccc32)[C@@H](C)[C@@H]1[Si](C)(C)c1ccccc1,-0.0967,-0.142 (inactive),0.16,-0.171,0.288,0.198,0.216,0.898,0.816,0.593
COCCCNC(=O)[C@]1(Cc2ccccc2CN=[N+]=[N-])N=C(c2ccc(OCCCO)cc2)O[C@@H]1c1ccccc1N=[N+]=[N-],0.835,-0.217 (inactive),0.805,0.188,0.525,2.24,0.152,1.34,-0.992,1.05
C[C@@]1([C@@H](NS(=O)(=O)c2cccc3cccnc23)c2ccc(-c3ccccc3)cc2)C[C@H]1C1CCCCC1,0.533,-0.343 (inactive),0.314,0.131,0.549,2.06,0.165,0.292,-0.214,0.391
CCOC(=O)C[C@H]1[C@H](OC(=O)c2ccc(-c3ccccc3)cc2)[C@@H](NC(=O)C2CCCCC2)c2cc(OCCCO)ccc2N1C(=O)Cc1ccc(OC)cc1,0.561,0.204 (inactive),-0.0362,-0.182,-0.0434,0.405,0.652,0.496,0.0463,-0.361
CO[C@H]1O[C@H](CO)[C@@H](OC(=O)Nc2cccc(F)c2)[C@H](OC(=O)c2cc3ccccc3[nH]2)[C@H]1OC(=O)c1cc2ccccc2[nH]1,0.467,-0.0925 (inactive),-0.0048,-0.132,0.209,0.799,0.337,-0.537,-0.332,-0.732
CCCCC=C[C@@H](NC(=O)C(C)(C)C)c1ccccc1,0.743,-0.424 (inactive),0.259,-0.0769,0.509,-0.0783,0.983,1.09,-0.264,1.04
COC(=O)[C@@]1(Cc2ccc(F)cc2)[C@H]2c3cc(C(=O)N(C)C)n(Cc4ccc(C(F)(F)F)nc4)c3C[C@H]2CN1C(=O)c1ccccc1,0.98,-0.387 (inactive),0.894,-0.0531,0.726,3.26,0.311,1.33,0.214,1.1
CCc1cccc(NC(=O)O[C@H]2[C@H](OC(=O)Nc3ccccc3-c3ccccc3)[C@H](OC(=O)Nc3ccccc3-c3ccccc3)[C@@H](OC)O[C@@H]2CO)c1,0.715,0.814 (inactive),0.122,-0.0273,0.728,2.04,0.0611,1.28,0.478,1.12
CC(C)C[C@H]1NC(=O)CNC(=O)[C@@]23C(=O)N[C@@H](Cc4ccccc4)C2[C@H](C)[C@@]2(C)O[C@H]2C3/C=C/C/C=C\CNC1=O (stereo not given in full),0.591,-0.0443 (inactive),-0.0984,-0.133,0.392,0.677,0.248,0.258,0.599,0.0947
C=C(COC)C(=O)CC[C@H](OC(C)=O)c1ccccc1OCCO,-1.63,-0.743 (inactive),-0.0343,-0.115,0.662,0.0092,-0.325,0.176,-0.0471,-0.153
O=C(NC1CC1)[C@@H]1c2ccccc2C(=O)N(C2CCCCC2)[C@H]1c1ccc(CO)cc1,-0.0383,0.635 (inactive),-0.214,-0.136,0.554,2.64,1.99,0.454,-0.696,0.332
O=C1O[C@H](c2ccccc2)[C@H](c2ccccc2)N2[C@H]1[C@@H](C(=O)Nc1nc3ccccc3s1)[C@]1(C(=O)Nc3ccccc31)[C@H]2c1ccccc1OCCO,0.939,0.417 (inactive),0.0242,-0.014,0.393,2.24,0.921,1.29,-0.131,0.668
C=C(CCCC)/C(=C/C[C@@H](OC(C)=O)c1ccc(OCCO)cc1)c1cc(C(=O)OC)ccc1OC,-0.526,0.0578 (inactive),-0.0377,-0.092,0.721,1.55,0.155,1.2,-0.362,0.787
